Results on 15 compounds are retold here after PubChem BioAssay.

The structures appear in SMILES notation. For part of these data: Potency and affinity values are given separately. Active and inactive are the calls of the source.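 Rule for the calls, unless noted: active = dose curve with midpoint inside tested range, moderate steepness, plateau gap beyond fit error, low compound glow and bead-link interference; inactive = the rest.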

Assay [1] addresses Cell division control protein 42 homolog (Homo sapiens) (UniProt P60953). The experiment in a line: inhibition of fluorescent GTP binding to constitutively active Cdc42 – biochemical, multiplex bead flow cytometry, Bodipy-FL-GTP, dose response (AID 1333;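 active = fitted half-maximal concentration within the tested dose range, moderate curve steepness, a statistically real signal drop, and little compound fluorescence or tag-binding interference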).
The target is the same in assay [2]. In words: inhibition of fluorescent GTP binding to wildtype Cdc42 – biochemical, multiplex bead flow cytometry, Bodipy-FL-GTP, dose response (AID 1334;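 active = fitted half-maximal concentration within the tested range, moderate curve steepness, significant signal drop, and little compound fluorescence or bead-linkage interference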). The conditions noted are these: bead-based flow cytometry, Bodipy-FL-GTP binding to GST-Cdc42; at 100 µM (top of the series) unless noted.
Assay [3] has as its target GTPase HRas (Homo sapiens) (UniProt P01112). The experiment in a line: Ras wt fluorescent GTP loading blockade – biochemical, wildtype, multiplex bead flow cytometry, dose response (AID 1335;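 active = fitted half-maximal concentration within 10 nM to 100 µM, steepness 0.5 to 2, significant signal drop, low assay interference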). Particulars: bead-based flow cytometry, Bodipy-GTP binding to GST-Ras; at 100 µM (top of the series) unless noted.
The test system of assay [4] is Ras-related protein Rab-7a (dog), GTP binding. The experiment in a line: blockers of fluorescent GTP binding to Rab7 – biochemical, wildtype, multiplex bead flow cytometry, dose response (AID 1336; call rule not given here).
The target of assay [5] is Ras-related C3 botulinum toxin substrate 1 (Homo sapiens) (UniProt P63000). The experiment in a line: inhibition of wildtype Rac1 nucleotide loading – biochemical, multiplex bead flow cytometry, dose response (AID 1340). Particulars: GST-Rac1 beads, Bodipy-FL-GTP binding; at 100 µM (top of the series) unless noted.
In assay [6] the target is GTPase HRas (Homo sapiens) (UniProt P01112). In words: blockade of GTP loading onto mutant Ras – biochemical, activated mutant, multiplex bead flow cytometry, dose response (AID 1341;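 active = dose-response curve with midpoint inside the tested range, moderate steepness, significant amplitude and little compound fluorescence or bead-attachment interference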;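 note: GST-tagged constitutively activated Ras mutant immobilized on beads and multiplexed with other GTPases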).
Chain of GTPase HRas (Homo sapiens) (P01112 whole entry, looked up): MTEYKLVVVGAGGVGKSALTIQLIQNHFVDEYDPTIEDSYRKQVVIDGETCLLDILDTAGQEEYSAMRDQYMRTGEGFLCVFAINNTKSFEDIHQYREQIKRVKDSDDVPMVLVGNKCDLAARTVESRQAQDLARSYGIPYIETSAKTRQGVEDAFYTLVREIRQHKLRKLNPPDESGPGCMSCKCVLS

Chain of Cell division control protein 42 homolog (Homo sapiens) (P60953 whole entry, looked up): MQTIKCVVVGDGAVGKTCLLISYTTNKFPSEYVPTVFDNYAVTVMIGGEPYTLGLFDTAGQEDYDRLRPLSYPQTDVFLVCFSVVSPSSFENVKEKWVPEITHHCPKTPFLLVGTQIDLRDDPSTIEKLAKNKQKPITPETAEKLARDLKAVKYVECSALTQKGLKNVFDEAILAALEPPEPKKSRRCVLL

Take `Cc1ccc(C(=O)c2ccccc2C(=O)O)cc1`: the compound was classed as inactive in assay [1], in assay [4] and in assay [6]. Besides, the fluorescence, percent of control (lower = inhibition) in assay [2] turned out to be 67.4%. In assay [3], this compound returned a GTP binding, percent of control of 89.9%. The same compound had a GTP binding signal, raw median fluorescence (lower = inhibition) (MCF (arbitrary fluorescence units)) in assay [5] of 38.5.

On to `O=C(CSc1ccc2nnc(-c3ccncc3)n2n1)Nc1nccs1`, for which the compound was called inactive in assay [1], in assay [4] and in assay [6]. For the same compound, the fluorescence, percent of control (lower = inhibition) in assay [2] turned out to be 30.7%. In assay [3], this compound had a GTP binding, percent of control of 69.4%. The same compound came in with a GTP binding signal, raw median fluorescence (lower = inhibition) (MCF (arbitrary fluorescence units)) in assay [5] of 174.

On to `O=C(O)c1c(C(F)(F)F)ccnc1NCc1ccccc1`, for which the compound was classed as inactive in assay [1], in assay [4] and in assay [6]. In addition, in assay [2], the fluorescence, percent of control (lower = inhibition) was 61.8%. The compound also returned a GTP binding, percent of control in assay [3] of 224%. Moreover, the GTP binding signal, raw median fluorescence (lower = inhibition) (MCF (arbitrary fluorescence units)) in assay [5] stood at 57.2.

On to `O=C(COc1ccccc1-c1ccccc1)N/N=C/c1ccncc1`, for which the compound was called inactive in assay [1], in assay [4] and in assay [6]. In addition, the fluorescence, percent of control (lower = inhibition) in assay [2] amounted to 33.3%. The compound further showed a GTP binding, percent of control in assay [3] of 77.4%. This compound returned a GTP binding signal, raw median fluorescence (lower = inhibition) (MCF (arbitrary fluorescence units)) in assay [5] of 247.

`COCCN1C(=O)/C(=C/c2ccc(N3CCCC3)cc2)SC1=S`: the compound was classed as inactive in assay [1], in assay [4] and in assay [6]. Besides, the fluorescence, percent of control (lower = inhibition) in assay [2] worked out at 64.2%. Also, the GTP binding, percent of control in assay [3] turned out to be 106%. Further, the GTP binding signal, raw median fluorescence (lower = inhibition) (MCF (arbitrary fluorescence units)) in assay [5] was 311.

In the case of `O=C(CNC(=O)c1ccco1)OCN1C(=O)c2ccccc2C1=O`, the compound was called inactive in assay [1], in assay [4] and in assay [6]. Besides, the fluorescence, percent of control (lower = inhibition) in assay [2] came out at 52%. Moreover, the GTP binding, percent of control in assay [3] is 66.1%. The GTP binding signal, raw median fluorescence (lower = inhibition) (MCF (arbitrary fluorescence units)) in assay [5] was 220.

On to `CCCc1cc(-n2ccnc2)n2c(nc3ccccc32)c1C#N`, for which the call in assay [1], in assay [4] and in assay [6] was inactive. Moreover, the fluorescence, percent of control (lower = inhibition) in assay [2] is 172%. The GTP binding, percent of control in assay [3] was 195%. In assay [5], this compound returned a GTP binding signal, raw median fluorescence (lower = inhibition) (MCF (arbitrary fluorescence units)) of 212.

Turning to `Cc1c(NS(=O)(=O)c2ccc3c(c2)Cc2ccccc2-3)c(=O)n(-c2ccccc2)n1C`, the outcome in assay [1], in assay [4] and in assay [6] was inactive. The fluorescence, percent of control (lower = inhibition) in assay [2] turned out to be 30.4%. This compound had a GTP binding, percent of control in assay [3] of 80%. The GTP binding signal, raw median fluorescence (lower = inhibition) (MCF (arbitrary fluorescence units)) in assay [5] was 238.

Turning to `CCC(C)NC(=O)CSc1nc2n[nH]c(C)c2c(=N)n1-c1ccc(OC)cc1` (stereo not given), the outcome in assay [1], in assay [4] and in assay [6] was inactive. For the same compound, the fluorescence, percent of control (lower = inhibition) in assay [2] was found to be 36%. The GTP binding, percent of control in assay [3] turned out to be 48.9%. For the same compound, in assay [5], the GTP binding signal, raw median fluorescence (lower = inhibition) (MCF (arbitrary fluorescence units)) was found to be 111.

Turning to `O=C(N/N=C/c1ccc([N+](=O)[O-])o1)c1cn(-c2ccccc2)nc1-c1ccc(Cl)cc1`, the compound was called inactive in assay [1], in assay [4] and in assay [6]. Moreover, the fluorescence, percent of control (lower = inhibition) in assay [2] amounted to 31.7%. In assay [3], the GTP binding, percent of control stood at 77%. The GTP binding signal, raw median fluorescence (lower = inhibition) (MCF (arbitrary fluorescence units)) in assay [5] was determined as 207.

On to `COc1cccc(/C=C/C(=O)Nc2ccccc2N2CCOCC2)c1`, for which the call in assay [1], in assay [4] and in assay [6] was inactive. In assay [2], the fluorescence, percent of control (lower = inhibition) was determined as 33.2%. This compound also returned a GTP binding, percent of control in assay [3] of 83.5%. In assay [5], this compound displayed a GTP binding signal, raw median fluorescence (lower = inhibition) (MCF (arbitrary fluorescence units)) of 243.

Turning to `O=C(O)c1ccccc1C(=O)OCc1ccc(F)cc1F`, the outcome in assay [1], in assay [4] and in assay [6] was inactive. Also, the fluorescence, percent of control (lower = inhibition) in assay [2] stood at 89.8%. The compound further returned a GTP binding, percent of control in assay [3] of 106%. Also, the GTP binding signal, raw median fluorescence (lower = inhibition) (MCF (arbitrary fluorescence units)) in assay [5] was determined as 72.5.

As to `COc1ccc(-c2noc(CCC(=O)N3CCN(c4cc(C)ccc4C)CC3)n2)cc1`, the outcome in assay [1], in assay [4] and in assay [6] was inactive. The fluorescence, percent of control (lower = inhibition) in assay [2] was 25.4%. Moreover, in assay [3], the GTP binding, percent of control was 76%. In assay [5], the GTP binding signal, raw median fluorescence (lower = inhibition) (MCF (arbitrary fluorescence units)) was found to be 195.

For `O=C(CCl)Nc1cccn2ncnc12`, the call in assay [1], in assay [4] and in assay [6] was inactive. Further, the fluorescence, percent of control (lower = inhibition) in assay [2] turned out to be 37.7%. Moreover, the GTP binding, percent of control in assay [3] was 83%. Besides, the GTP binding signal, raw median fluorescence (lower = inhibition) (MCF (arbitrary fluorescence units)) in assay [5] stood at 274.

For the compound `Cc1nnc(SCC(=O)N2CCOCC2)c2ccccc12`, the compound was called inactive in assay [1], in assay [4] and in assay [6]. Besides, in assay [2], the fluorescence, percent of control (lower = inhibition) was determined as 49.3%. This compound yielded a GTP binding, percent of control in assay [3] of 61.1%. In addition, the GTP binding signal, raw median fluorescence (lower = inhibition) (MCF (arbitrary fluorescence units)) in assay [5] worked out at 192.
